# Assay results published in the supplement of paper PMC8371130.
# Structures can show the parent of a compound that is named as a salt.
# System: HL-1
# Assay: relative cell viability (CellTiter-Glo) vs DMSO control (% of DMSO control); higher = more viable cells
# In short: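 Compounds at 40, 200, 1000 or 5000 nM in 0.01% DMSO were added to HL-1 mouse atrial cardiomyocytes plated at 1000 cells per well in 384-well plates. The next day, cells were exposed to 1% O2 for 48 h and then reoxygenated for 24 h, or left in normoxia for the same time. Viability was read with CellTiter-Glo luminescence and normalised to vehicle-treated controls.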
# [1] = oxygen condition: hypoxia 48 h (1% O2) + reoxygenation 24 h, 40 nM
# [2] = oxygen condition: hypoxia 48 h (1% O2) + reoxygenation 24 h, 200 nM
# [3] = oxygen condition: hypoxia 48 h (1% O2) + reoxygenation 24 h, 1000 nM
# [4] = oxygen condition: hypoxia 48 h (1% O2) + reoxygenation 24 h, 5000 nM
# [5] = oxygen condition: normoxia 72 h, 40 nM
# [6] = oxygen condition: normoxia 72 h, 200 nM
# [7] = oxygen condition: normoxia 72 h, 1000 nM
# [8] = oxygen condition: normoxia 72 h, 5000 nM
Structure (SMILES),relative cell viability [1],relative cell viability [2],relative cell viability [3],relative cell viability [4],relative cell viability [5],relative cell viability [6],relative cell viability [7],relative cell viability [8]
CCCc1ncc(C[n+]2ccccc2C)c(N)n1 [Amprolium HCl],104,104,108,110,97.4,104,110,100
Cc1ccc(NC(=O)c2ccc(CN3CCN(C)CC3)cc2)cc1Nc1nccc(-c2cccnc2)n1 [Imatinib Mesylate],121,117,136,111,122,146,156,117
CN(c1nccc(=O)[nH]1)C1CCN(c2nc3ccccc3n2Cc2ccc(F)cc2)CC1 [Mizolastine],97.1,98.1,101,108,97.3,94.6,101,107
NC(=O)c1ncn([C@@H]2O[C@H](CO)[C@@H](O)[C@H]2O)c1N [Acadesine],90.2,102,102,116,103,103,110,117
Nc1nc(F)nc2c1ncn2[C@@H]1O[C@H](COP(=O)(O)O)[C@@H](O)[C@@H]1O [Fludarabine Phosphate],115,108,119,113,108,115,119,111
CCCc1nn(C)c2c(=O)[nH]c(-c3cc(S(=O)(=O)N4CCN(C)CC4)ccc3OCC)nc12 [Sildenafil citrate],99.7,102,105,104,107,103,101,109
O=C(CCCN1CC=C(n2c(=O)[nH]c3ccccc32)CC1)c1ccc(F)cc1 [Droperidol],94.9,102,105,103,97.3,97,93.9,106
Nc1nc2ccc(OC(F)(F)F)cc2s1 [Riluzole],102,105,108,111,103,104,107,107
CC1=NN(c2ccc(C)c(C)c2)C(=O)/C1=N\Nc1cccc(-c2cccc(C(=O)O)c2)c1O [Eltrombopag],105,86,109,107,106,112,111,108
Cc1cccc(Nc2ccccc2C(=O)O)c1C [Mefenamic acid],96.6,93.4,102,113,100,105,111,110
COc1nc(C)nc(Cl)c1NC1=NCCN1 [Moxonidine],103,97.1,99.6,112,110,103,107,111
O=C(O)C1=CO[C@@H](O[C@@H]2O[C@H](CO)[C@@H](O)[C@H](O)[C@H]2O)[C@@H]2C(CO)=CC[C@H]12 [Geniposidic acid],107,109,110,112,103,120,117,121
CN(C)CCCN1c2ccccc2Sc2ccc(Cl)cc21 [Chlorpromazine],104,103,106,107,97.1,100,106,117
CNCC[C@@H](Oc1ccccc1C)c1ccccc1 [Atomoxetine HCl],102,104,108,108,100,102,103,119
C[C@]12CCC3=C4CCC(=O)C=C4CC[C@H]3[C@@H]1CC[C@@]2(O)CC#N [Dienogest],103,104,106,103,105,102,107,107
CCOC(=O)[C@H](CCc1ccccc1)N[C@@H](C)C(=O)N1C(=O)N(C)C[C@H]1C(=O)O [Imidapril],111,103,99.3,115,110,103,104,113
NC(=O)OCC(COC(N)=O)c1ccccc1 [Felbamate],101,106,96.3,110,110,107,105,110
Cc1ccc(NC(=O)c2ccc(CN3CCN(C)CC3)cc2)cc1Nc1nccc(-c2cccnc2)n1 [Imatinib],101,101,110,107,105,100,98.6,111
COC(=O)C1=C(C)NC(C)=C(C(=O)OC2CCCN(Cc3ccccc3)C2)C1c1cccc([N+](=O)[O-])c1 (stereo unspecified) [Benidipine hydrochloride],104,113,109,25,114,109,102,24
COc1cc2/c(=N/c3ccc(Br)cc3F)nc[nH]c2cc1OCC1CCN(C)CC1 [Vandetanib],110,115,115,102,113,112,116,102
COc1ccc(CN2CCN(C(c3ccc(F)cc3)c3ccc(F)cc3)CC2)c(OC)c1OC [Lomerizine HCl],96.9,105,108,106,68.3,102,106,108

Structure (SMILES),relative cell viability [1],relative cell viability [2],relative cell viability [3],relative cell viability [4],relative cell viability [5],relative cell viability [6],relative cell viability [7],relative cell viability [8]
CC(=O)OCC(=O)[C@@]1(O)CC[C@H]2[C@@H]3CCC4=CC(=O)CC[C@]4(C)[C@H]3C(=O)C[C@@]21C [Cortisone acetate],99.7,98.2,98.1,108,94.7,94.2,93.2,103
NS(=O)(=O)c1cc2c(cc1C(F)(F)F)NC(Cc1ccccc1)NS2(=O)=O (stereo unspecified) [Bendroflumethiazide],93.6,98.4,101,106,104,100,105,110
Nc1ncnc2c1ncn2[C@@H]1O[C@H](CO)[C@@H](O)[C@H]1O [Adenosine],104,107,113,108,104,108,111,110
C=CCNC(N)=S [Allylthiourea],118,102,115,122,106,100,109,124
N=C(N)N/N=C/c1c(Cl)cccc1Cl [Guanabenz acetate],96.3,113,105,99.1,101,99.6,98.7,98.9
C[C@]12CC[C@@H]3c4ccc(O)cc4CC[C@H]3[C@@H]1CC[C@@H]2O [Estradiol],105,98.2,100,94,101,103,100,100
COc1ccc(CC2c3cc(OC)c(OC)cc3CC[N+]2(C)CCC(=O)OCCCCCOC(=O)CC[N+]2(C)CCc3cc(OC)c(OC)cc3C2Cc2ccc(OC)c(OC)c2)cc1OC (stereo unspecified) [Atracurium besylate],104,96.7,91.2,23.1,101,93.3,95.7,18.9
Cc1ccc(N(CC2=NCCN2)c2cccc(O)c2)cc1 [Phentolamine mesilate],96.2,94.7,107,106,102,104,108,115
CN(Cc1cnc2nc(N)nc(N)c2n1)c1ccc(C(=O)N[C@@H](CCC(=O)O)C(=O)O)cc1 [Abitrexate],75.8,51.7,42.5,42,58.2,52.2,41.8,43.9
CCCCNc1ccc(C(=O)OCCN(C)C)cc1 [Tetracaine hydrochloride],97.8,104,107,106,103,106,111,108
Cn1c(=O)c2c(ncn2CC2OCCO2)n(C)c1=O [Doxofylline],101,111,122,113,108,111,113,122
O=C(O)c1cn(C2CC2)c2cc(N3CCNCC3)c(F)cc2c1=O [Ciprofloxacin],107,100,99.7,121,97.4,99.2,107,121
Cc1cn([C@H]2C[C@H](N=[N+]=[N-])[C@@H](CO)O2)c(=O)[nH]c1=O [Zidovudine],106,109,119,112,110,110,112,109
O=C1O[C@H]([C@@H](O)CO)C([O-])=C1O.[Na+] [Sodium ascorbate],99.7,101,106,117,98.8,103,102,114
CN(C)CC/C=C1/c2ccccc2COc2ccc(CC(=O)O)cc21 [Olopatadine hydrochloride],93,92.6,92.2,99.1,89.6,91.6,97.1,102
N[C@@H]1CCCCN(c2c(F)cc3c(=O)c(C(=O)O)cn(C4CC4)c3c2Cl)C1 [Besifloxacin HCl],96.9,99.1,96.7,101,101,99.5,98.6,102
OC(CCN1CCCCC1)(c1ccccc1)C1CC2C=CC1C2 (stereo unspecified) [Biperiden HCl],106,104,93.9,108,106,106,106,100
NS(=O)(=O)c1cc(C(=O)O)c(NCc2ccco2)cc1Cl [Furosemide],116,105,108,112,106,101,111,106
COc1cc([C@@H]2c3cc4c(cc3[C@@H](O[C@@H]3O[C@@H]5CO[C@@H](c6cccs6)O[C@H]5[C@H](O)[C@H]3O)[C@H]3COC(=O)[C@H]23)OCO4)cc(OC)c1O [Teniposide],96.6,102,98.2,115,105,104,102,118
CN1C(CCl)Nc2cc(Cl)c(S(N)(=O)=O)cc2S1(=O)=O (stereo unspecified) [Methyclothiazide],106,98.5,105,110,108,106,109,115
Fc1ccc(C(c2ccc(F)cc2)N2CCN(C/C=C/c3ccccc3)CC2)cc1 [Flunarizine 2HCl],93.6,100,98.7,117,107,99.7,109,114
